Measurements taken from publication PMC5540273 (PLoS ONE, 2017).

Assays:
Conditions in all cases: concentration: 1 μM, replicates: in singlicate; n = 1
[1] = test system: JAK1(JH2domain-pseudokinase)
[2] = test system: JAK2(JH1domain-catalytic)
[3] = test system: JAK3(JH1domain-catalytic)
[4] = test system: T1, JNK1
T1 construct: gene MAPK8

[5] = test system: T2, JNK2
T2 construct: gene MAPK9

[6] = test system: T3, JNK3
T3 construct: gene MAPK10

[7] = test system: KIT-autoinhibited
[8] = test system: KIT
[9] = test system: LATS1
[10] = test system: LATS2
[11] = test system: LCK
[12] = test system: LIMK1
[13] = test system: LIMK2
[14] = test system: T4, LKB1
T4 construct: gene STK11

[15] = test system: T5, LOK
T5 construct: gene STK10

[16] = test system: LRRK2
[17] = test system: LTK
[18] = test system: LYN
[19] = test system: T6, LZK
T6 construct: gene MAP3K13

[20] = test system: MAK
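Note: KINOMEscan kinase panel screen.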

Compound	%Inh [1] [%]	%Inh [2] [%]	%Inh [3] [%]	%Inh [4] [%]	%Inh [5] [%]	%Inh [6] [%]	%Inh [7] [%]	%Inh [8] [%]	%Inh [9] [%]	%Inh [10] [%]	%Inh [11] [%]	%Inh [12] [%]	%Inh [13] [%]	%Inh [14] [%]	%Inh [15] [%]	%Inh [16] [%]	%Inh [17] [%]	%Inh [18] [%]	%Inh [19] [%]	%Inh [20] [%]
CNc1nccc(-c2ccc3c(N)n[nH]c3c2)n1 [GSK2206003]	57	47	15	46	36	29	0	57	0	17	19	0	0	5	23	1	27	0	0	29
COc1cccc(C2=C(Nc3cccc(O)c3)C(=O)NC2=O)c1 [SB-390771]	0	15	94.2	46	50	28	0	15	0	1	11	9	18	0	0	0	6	24	0	25
CC(C)c1nc(-c2cccc(NS(=O)(=O)c3c(F)cccc3F)c2)c(-c2ccnc(Nc3ccc(N4CCOCC4)nc3)n2)s1.Cl [GSK1723980]	44	36	92.3	23	31	7	0	99.9	4	0	99.7	100	100	4	99.1	18	0	97.8	52	70
Nc1ncc(-c2ccc3nccc(-c4ccncc4)c3c2)cc1S(=O)(=O)N1CCCCC1 [GSK1693850]	14	0	0	35	18	29	0	44	21	0	24	0	22	0	7	0	6	16	0	16
COc1ccc(NC(=O)c2ccoc2)cc1-c1ccc(C(=O)NCC2CC2)cc1 [GW810437]	0	47	0	23	23	11	17	0	12	0	0	2	0	52	28	20	16	0	19	13
COc1ccc(C)c(Nc2ccnc(Nc3ccc(-c4cnc[nH]4)cc3)n2)c1.Cl [GW784041]	76	14	0	14	0	0	0	70	12	0	75	31	16	0	57	0	42	30	0	0
CN(c1ccc(F)c(NC(=O)c2cccc(OC(C)(C)C#N)c2Cl)c1)c1ccc2nc(NC(=O)C3CC3)sc2n1	3	0	0	11	0	20	6	99.8	0	35	97.9	0	0	11	95.4	9	0	93.1	46	0
Fc1cc(Cl)ccc1Nc1ccnc2cc(-c3ccc(CN4CCOCC4)o3)ccc12 [GW560109]	0	35	0	29	23	15	22	100	0	0	97	0	0	0	62	70	57	76	0	7
CN(C)CCNS(=O)(=O)c1ccc(-c2ccnc3[nH]ccc23)cc1 [GSK977620]	0	82	56	29	17	15	0	9	29	93	23	0	0	0	0	47	4	0	0	84
Cc1cccc(Nc2nc(NCCN)ncc2C(N)=O)c1 [GSK1292139]	96.6	54	0	43	4	23	9	72	0	76	15	0	0	24	0	0	26	3	0	15
O=C(Nc1n[nH]c2nc(-c3cccc(O)c3)ccc12)C1CC1 [SB-711805]	21	29	0	25	8	5	13	30	0	1	25	0	0	14	15	0	12	5	0	0
CC(C)(C)c1ccc(C(=O)Nc2cn3cc(-n4ccnc4)ccc3n2)cc1	2	26	0	5	0	0	20	98.4	0	0	0	0	10	0	0	12	0	10	0	18
CN(c1ccc(NC(=O)Nc2cccc(Cl)c2)cc1)c1ccnc(N)n1.Cl [GW830707]	0	27	0	0	0	0	45	100	18	0	7	0	0	20	97.8	66	12	0	0	11
Cc1ccc(NC(=O)c2cccc(N3CCCCC3)c2)cc1-c1ccc(C(=O)NCC2CC2)cc1 [GSK1917008]	19	15	0	22	30	10	6	79	0	16	38	8	100	0	32	22	7	0	0	24
O=C(Nc1n[nH]c2nc(-c3ccccc3O)ccc12)C1CC1 [SB-711880]	0	0	0	38	31	24	32	0	0	0	37	0	0	22	77	0	0	0	20	16
COC(=O)Nc1nc2ccc(Oc3ccc(NC(=O)Nc4cc(C(F)(F)F)ccc4F)cc3)cc2[nH]1.Cl [GW654607]	0	55	16	0	65	7	0	100	0	0	99.3	37	16	0	99.1	28	63	86	0	85
CN(c1ccc2c(c1)nc(NCc1ccccc1)n2C)c1ccnc(Nc2ccc(CS(C)(=O)=O)cc2)n1.Cl [GW811603]	0	60	99.2	65	40	47	80	100	0	0	59	1	0	0	99.5	0	37	52	0	33
